Compound activity: PubChem, National Center for Advancing Translational Sciences (NCATS)
Compounds with a hit are over-represented: about 12% of the library has one in this group of screens.
Sfp PPTase inh: Sfp phosphopantetheinyl transferase inhibition. Q9F4F7. Biochemical Sfp PPTase activity, qHTS. Potency, µM, for inactives: largest response in the series, negative = inhibition, most hits filed as inhibitors. 310,000 tested, 3.5% active. AID 1490;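 further: the enzyme is Sfp with the accession as filed and its product quenches rhodamine fluorescence; 0% = enzyme reaction without inhibitor and -100% = no enzyme wells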
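Buffer: 50 mM Hepes-Na pH 7.6, 10 mM MgCl2, 0.01% Nonidet P-40, 0.01% BSA. Enzyme 15 nM, pre-exposed to compound 15 min; substrates then added and fluorescence change tracked over 30 min.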
BAZ2B block: inhibitors of human BAZ2B bromodomain; AlphaScreen BAZ2B-H3K14Ac peptide displacement; Potency, µM (doses to about 114 µM), for the others: at the highest dose activity change, negative = inhibition, actives largely listed as inhibitors; 360,000 tested, 4.4% active; AID 504333; Q9UIF8; further: on the % scale 0 is the no-effect control and ±100 the full control effect; nearly all actives have a fitted effect of over 60% in size
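BAZ2B (50 nM) with biotin-H3(5-23)K14Ac peptide (50 nM) in PBS pH 7.4, 0.01% Tween-20, preformed 30 min, then compound 30 min at room temperature; top concentration 110uM. AlphaScreen streptavidin donor/nickel chelate acceptor beads (10 ug/mL final), 20 min dark, signal read.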
G9a inh: G9a (human) methyltransferase inhibition; Q96KQ7; G9a H3K9 monomethylation, AlphaScreen, 2 h; Potency, µM (doses to about 102 µM), for the others: top-dose activity, negative = inhibition, actives largely listed as inhibitors; 350,000 tested, 8.8% active; further: on the % scale 0 is the no-effect control and ±100 the full control effect; nearly all actives have a fitted effect of over 75% in size
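Compounds were preincubated with 20 nM G9a for 15 min, after which biotinylated H3K9 peptide (500 nM) and SAM (20 uM) started a 2 h room-temperature reaction. Monomethylated product was quantified by antibody-based AlphaScreen chemiluminescence.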
JMJD2A Tudor inh: blocks the human JMJD2A Tudor domain; O75164; AlphaScreen JMJD2A-Tudor / H3K4me3 peptide binding; Potency, µM (titrated, usually from 114 µM), inactives show at the top dose activity change, negative = inhibition, hits mostly inhibitors; 390,000 tested, 4.4% active; AID 504339; further: on the % scale 0 is the no-effect control and ±100 the full control effect; nearly all actives have a fitted effect of over 50% in size
L3MBTL1 inh: L3MBTL1 (human) inhibition; Q9Y468; AlphaScreen L3MBTL1–H3K9me1 peptide binding; Potency, µM (series often up to 57.1 µM), for the others: at the top dose activity, negative = inhibition, hits mostly inhibitors; 230,000 tested, 0.66% active; further: on the % scale 0 is the no-effect control and ±100 the full control effect; nearly all actives have a fitted effect of over 60% in size
Target sequence (Q9Y468 whole entry, looked up): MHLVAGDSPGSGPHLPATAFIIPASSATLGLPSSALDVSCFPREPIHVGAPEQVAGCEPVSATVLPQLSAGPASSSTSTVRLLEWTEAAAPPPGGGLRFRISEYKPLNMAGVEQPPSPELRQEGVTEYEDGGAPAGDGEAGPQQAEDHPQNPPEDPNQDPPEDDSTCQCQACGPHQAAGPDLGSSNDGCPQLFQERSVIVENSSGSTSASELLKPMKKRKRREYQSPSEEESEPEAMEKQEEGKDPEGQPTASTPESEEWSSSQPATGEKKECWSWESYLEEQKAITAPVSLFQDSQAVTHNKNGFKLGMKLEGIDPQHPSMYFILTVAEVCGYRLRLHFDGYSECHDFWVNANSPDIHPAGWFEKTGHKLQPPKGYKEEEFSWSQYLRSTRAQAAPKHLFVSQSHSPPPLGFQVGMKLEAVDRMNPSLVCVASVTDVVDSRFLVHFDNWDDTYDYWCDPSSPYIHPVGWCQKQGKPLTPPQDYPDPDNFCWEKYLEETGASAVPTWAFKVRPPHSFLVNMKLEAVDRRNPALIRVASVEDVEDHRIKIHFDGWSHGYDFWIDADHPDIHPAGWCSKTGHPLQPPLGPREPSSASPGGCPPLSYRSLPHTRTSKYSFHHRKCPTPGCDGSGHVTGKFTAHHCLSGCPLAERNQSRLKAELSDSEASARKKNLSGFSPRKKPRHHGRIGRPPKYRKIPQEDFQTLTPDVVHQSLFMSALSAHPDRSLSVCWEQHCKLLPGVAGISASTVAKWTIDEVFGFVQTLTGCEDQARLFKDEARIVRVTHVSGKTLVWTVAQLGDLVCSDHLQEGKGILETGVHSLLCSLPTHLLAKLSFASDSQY
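Read-out is AlphaScreen signal from streptavidin donor and nickel chelate acceptor beads (10 ug/mL final each) bridging L3MBTL1 (50 nM) and biotinylated K9-monomethylated H3(1-15) peptide (75 nM), after 30 min compound exposure at room temperature.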
HP1b binding inh: inhibitors of HP1-beta chromodomain binding to methylated histone tails | AlphaScreen HP1-beta / biotin-H3K9me3 peptide binding | Potency, µM (series often up to 114 µM), without a hit: at the highest dose activity change, negative = inhibition, actives largely listed as inhibitors | P83916 | 390,000 tested, 0.56% active; further: nearly all actives have a fitted effect of over 70% in size
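AlphaScreen: HP1-beta (50 nM) preformed 30 min with biotin-H3(1-18)K9me3 peptide (50 nM) in PBS pH 7.4, 0.01% Tween-20. Compound added for 30 min at RT, then streptavidin donor/nickel chelate acceptor beads (10 ug/mL) for 30 min.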
Active calls of the source: *; ! = not active in a repeat; [ ] = remark or other dose. The call rests on the fitted dose curve; in most records, active means well fitted curve in the direction sought with a large enough effect; inconclusive means small, poorly fitted or top-dose-only effect, or another doubt; inactive means no such curve, though single readings can be large; an effect the other way counts as inactive or inconclusive. Potency means the concentration at half of the fitted maximal effect.

How did CCOC(=O)N1CCC(NC(=O)c2ccc3c(c2)N(Cc2ccc(F)cc2)C(=O)c2ccccc2S3=O)CC1 (stereo not given) do in these assays?
BAZ2B block: -9%; G9a inh: -46%[59 µM]; JMJD2A Tudor inh: -15%; HP1b binding inh: 15%

How did Cc1c(Cl)ccc2sc(N3CCN(C(=O)c4ccco4)CC3)nc12 do in these assays?
BAZ2B block: inconclusive; G9a inh: -28%[59 µM]; JMJD2A Tudor inh: -19%; HP1b binding inh: -1%

Results for Cc1noc(-c2ccccc2OCC(=O)Nc2cccc([N+](=O)[O-])c2)n1 ?
BAZ2B block: inconclusive; G9a inh: inconclusive; JMJD2A Tudor inh: 50µM*; HP1b binding inh: -21%

How did CCOc1ccc(CNCc2c(C(=O)O)c(C)n(Cc3ccc(F)cc3Cl)c2C)cc1 do in these assays?
BAZ2B block: inconclusive; G9a inh: -27%[59 µM]; JMJD2A Tudor inh: -34%; HP1b binding inh: -21%

Results for COc1ccc(NC(=S)N2CCN(c3ncccn3)CC2)c(OC)c1 ?
Sfp PPTase inh: 50µM*; BAZ2B block: 3%; G9a inh: -35%; JMJD2A Tudor inh: -11%; HP1b binding inh: 45%

How did COc1ccc(/C=N/n2c(-c3cc(C)[nH]n3)n[nH]c2=S)cc1OC do in these assays?
Sfp PPTase inh: 56µM*; BAZ2B block: inconclusive; JMJD2A Tudor inh: 3.5µM*; L3MBTL1 inh: 6%; HP1b binding inh: 16%

What do the screens show for `CSc1ccccc1NC(=O)CN(C)C(=O)COc1cccc2cccnc12`?
JMJD2A Tudor inh: 22µM*; L3MBTL1 inh: inconclusive; HP1b binding inh: 0%

What do the screens show for `CCN1C(=O)/C(=c2\sc3nc(=O)c(Cc4ccccc4)nn3c2=O)c2ccccc21`?
Sfp PPTase inh: 25µM*; BAZ2B block: inconclusive; G9a inh: 25µM*; JMJD2A Tudor inh: inconclusive; L3MBTL1 inh: -16%; HP1b binding inh: -31%

How did O=C(Nc1nnc2n1CCS2)c1ccc(F)cc1F do in these assays?
BAZ2B block: 50µM*; G9a inh: 2.2µM*; JMJD2A Tudor inh: 50µM*; HP1b binding inh: 13%[57 µM]

Results for CCOc1ccc(CNc2nc3ccccc3n2C)cc1 ?
Sfp PPTase inh: 10%; BAZ2B block: -1%; JMJD2A Tudor inh: -12%; L3MBTL1 inh: 4%; HP1b binding inh: 36%

What do the screens show for `Nc1nc2c(s1)C(=O)CC(c1ccccc1)C2` (stereo not given)?
Sfp PPTase inh: 45µM*; BAZ2B block: 7%; G9a inh: 10%[12.7 µM]; JMJD2A Tudor inh: -19%; HP1b binding inh: 42%

How did COCCCNC(=O)CCc1c(C)nc2cc(-c3ccc(Cl)cc3)nn2c1C do in these assays?
BAZ2B block: -10%; G9a inh: -6%[59 µM]; JMJD2A Tudor inh: -16%; HP1b binding inh: 10%

How did CCOC(=O)C1CCCN(Cc2nc3ccc([N+](=O)[O-])cc3c(=O)n2-c2ccc(OC)cc2OC)C1 (stereo not given) do in these assays?
Sfp PPTase inh: -3%; BAZ2B block: -37%; G9a inh: 40µM*; JMJD2A Tudor inh: inconclusive; L3MBTL1 inh: -2%; HP1b binding inh: -7%

How did O=C1/C(=C\c2cc(Br)cc(Br)c2O)SC(=S)N1Cc1ccccc1 do in these assays?
Sfp PPTase inh: 63µM*; BAZ2B block: 10µM*; G9a inh: -10%[2.33 µM]; JMJD2A Tudor inh: 28µM*; HP1b binding inh: 32µM*

Results for CC(=O)c1ccc(N2CCN(C(=O)c3ccc4[nH]c(C)c(C)c4c3)CC2)cc1 ?
JMJD2A Tudor inh: inconclusive; L3MBTL1 inh: -11%; HP1b binding inh: -14%

What do the screens show for `Cc1ccc(-n2c(SCC(N)=O)nc3c(oc4ccccc43)c2=O)cc1C`?
BAZ2B block: -19%; G9a inh: 14%[59 µM]; JMJD2A Tudor inh: -1%; HP1b binding inh: 44%
